Source: PubChem BioAssay (NCATS)
Inconclusive results are not listed. Unmarked numbers belong to inactive results. The source made the active and inactive calls. Calls come from the whole dose curve; as a rule, active = well fitted inhibition curve with a large enough effect; inconclusive = small, poorly fitted or top-dose-only effect; inactive = flat fitted curve, though single readings scatter.

Target: Dual specificity protein kinase CLK4 (Homo sapiens) (UniProt Q9HAZ1)
Experiment: qHTS Assay for Inhibitors of CDC-like Kinase 4 (ADP-Glo Assay) (AID 1771); note: nearly all actives have a fitted effect of over 70% in size
Settings: recombinant CLK4, ADP-Glo luminescence; series mostly up to 80 µM; activity change, negative = inhibition: at the top concentration
Procedure: NIH Molecular Libraries Probe Production Centers Network [MLPCN] NIH Chemical Genomics Center [NCGC] MLPCN Grant: 1R03MH084827-01 Assay Submitter (PI): Tom Misteli NCGC Assay Overview: Clk4 (Invitrogen, cat# PV3839) was assayed using ATP and the RS repeat peptide (AnaSpec cat # 61722) as substrates. In the assay, the ADP levels were detected using Promega ADP-Glo technology wherein the remaining ATP from the kinase reaction is first depleted with an ATPase reagent followed by a reagent that contains and enzyme which converts the ADP produced to ATP as well as Ultra-Glo luciferase and D-luciferin which generates a bioluminescence signal from the ATP. The positive control for the assay was TG003 (Sigma-Aldrich, cat# 300801-52-9) which has been described as an inhibitor of Clk 4[1].
NCGC Assay Protocol Summary: Two uL/well of substrate-buffer solution (100 uM RS peptide, 1 uM ATP, 1x ADP-Glo Buffer A, 2 mM MgCl2, 0.5 mM EGTA, 2.5 mM DTT, 0.01% Triton X-100, final concentrations) was dispensed into 1536-well plates (Greiner, solid white, medium binding assay plates) with the Aurora Discovery BioRAPTR Flying Reagent Dispenser (FRD; Beckton-Dickenson). Twenty-three nanoliter of compound and control solutions were transferred to the assay plate using a Kalypsys pin-tool followed by 0.5 uL/well Clk4-buffer solution (25 nM Clk4, 1x ADP-Glo Buffer A, 2 mM MgCl2, 0.5 mM EGTA, 2.5 mM DTT, 0.01% Triton X-100 final concentration) dispensing for a total kinase reaction volume of 2.5 uL/ well. After 1 hr of room-temperature incubation, 2.5 uL ADP-Glo reagent was added and incubated at room temperature for 45 min to stop the kinetic reaction and degrade residual ATP. The ADP product was then converted to ATP by adding 5 uL per well of ADP-Glo Reagent II to yield a total assay volume of 10 uL/ well. Luminescence was detected after 30 min room temperature incubation with the Perkin Elmer Viewlux.
% is set by controls: 0 for no effect and ±100 for the full control effect; potency is the fitted concentration of half-maximal effect.

Chain of Dual specificity protein kinase CLK4 (Homo sapiens) (Q9HAZ1 whole entry, looked up): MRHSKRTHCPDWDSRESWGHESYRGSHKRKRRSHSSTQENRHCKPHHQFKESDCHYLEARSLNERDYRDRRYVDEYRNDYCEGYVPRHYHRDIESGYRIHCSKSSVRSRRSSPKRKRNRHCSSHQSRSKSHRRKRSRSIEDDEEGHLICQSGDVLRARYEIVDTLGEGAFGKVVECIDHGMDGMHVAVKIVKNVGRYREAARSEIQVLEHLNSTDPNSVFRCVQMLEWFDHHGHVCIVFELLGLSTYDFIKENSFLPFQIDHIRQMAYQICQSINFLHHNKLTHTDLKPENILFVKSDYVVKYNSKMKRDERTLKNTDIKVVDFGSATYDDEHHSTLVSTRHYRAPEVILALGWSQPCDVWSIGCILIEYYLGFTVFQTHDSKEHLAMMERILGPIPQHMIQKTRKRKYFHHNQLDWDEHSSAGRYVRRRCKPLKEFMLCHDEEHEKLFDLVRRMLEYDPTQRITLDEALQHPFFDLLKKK

SMILES | Potency | activity change, negative = inhibition
COc1cccc(Nc2ncc3nc(C)c(=O)n(C4CC4)c3n2)c1 | 11.2 µM (active) | –
FC(F)(F)c1ccccc1-c1nc(N2CCOCC2)c2ccccc2n1 | 14.1 µM (active) | –
COCCn1c(=O)c(-c2cccc(C#N)c2)nc2cnc(Oc3ccccc3)nc21 | – | -2.15%
Cc1cnc(CNc2ncnc3ccc(-c4c(C)noc4C)cc23)cn1 | 2.82 µM (active) | –
N#CCCn1c(=O)cnc2cnc(Oc3ccccc3)nc21 | – | -5.72%
O=c1c(-c2cccs2)nc2cncnc2n1Cc1ccccc1 | – | -21.3%
Cc1nc2cnc(Nc3ccccc3)nc2n(Cc2ccc(F)cc2)c1=O | – | -14.3%
Cc1noc(C)c1-c1cc(N2CCN(C)CC2)ncn1 | – | -15%
CN1CCN(c2ncncc2-c2ccccc2C(F)(F)F)CC1 | – | 4.85%
CN1CCN(c2ncc3nc(-c4cccc(C#N)c4)c(=O)n(Cc4ccc(F)cc4)c3n2)CC1 | – | -15.5%
Cn1c(=O)c(-c2cccs2)nc2cnc(N3CCNCC3)nc21 | – | -11.2%
Cc1ccccc1-c1cc(N(C)C)ncn1 | – | -9.36%
Clc1ccccc1-c1ccc2ncnc(NCc3cccnc3)c2c1 | 11.2 µM (active) | –
Cc1cccc(CNc2cc(-c3c(C)noc3C)ncn2)c1 | 15.8 µM (active) | –
COc1cccc(-c2cc(N(C)Cc3ccco3)ncn2)c1 | 14.1 µM (active) | –
Cc1ccccc1-c1nc(N2CCN(C)CC2)c2ccccc2n1 | – | -7.99%
CN(C)Cc1ccccc1-c1cc(N(C)Cc2ccco2)ncn1 | – | 5.96%
CC(=O)NCCNc1ncncc1-c1ccc(N(C)C)cc1 | – | -5.24%
COc1ccc(Oc2ncc3nc(C)c(=O)n(Cc4cccc(OC)c4)c3n2)cc1 | – | -17.9%
CN1CCN(c2ncc3nc(CCc4ccccc4)c(=O)n(C4CC4)c3n2)CC1 | – | 8.83%

SMILES | Potency | activity change, negative = inhibition
Cn1c(=O)c(-c2cccs2)nc2cnc(N3CCOCC3)nc21 | – | 12.4%
CN(Cc1ccco1)c1ncncc1-c1ccccc1Cl | – | -14%
COc1ccc(-n2c(=O)c(-c3cccs3)nc3cnc(OC)nc32)cc1 | – | -2.98%
CN1CCN(c2nc(-c3ccc4c(c3)OCO4)nc3ccccc23)CC1 | 15.8 µM (active) | –
CC(=O)NCCNc1nc(-c2cccnc2)nc2ccccc12 | 14.1 µM (active) | –
COc1ccc(-n2c(=O)cnc3cnc(N(C)C)nc32)cc1 | 12.6 µM (active) | –
CN(C)c1ncc2nc(-c3cccs3)c(=O)n(CCC#N)c2n1 | – | -18.5%
O=c1c(CCc2ccccc2)nc2cnc(N3CCNCC3)nc2n1C1CC1 | – | -0.927%
COc1ccc(CNc2ncnc3ccc(-c4cccc(NS(C)(=O)=O)c4)cc23)c(OC)c1 | 25.1 µM (active) | –
CC(=O)NCCNc1ncncc1-c1ccccc1C | – | 8.65%
COCCn1c(=O)c(-c2ccc(Cl)cc2)nc2cnc(Oc3cccc(Cl)c3)nc21 | – | 3.51%
COc1cccc(Nc2ncc3nc(C)c(=O)n(CCc4ccccc4)c3n2)c1 | 7.08 µM (active) | –
N#CCCn1c(=O)c(-c2ccc(Cl)cc2)nc2cnc(Oc3ccccc3)nc21 | – | 6.64%
Cn1c(=O)cnc2cnc(OCc3ccccc3)nc21 | 20 µM (active) | –
CS(=O)(=O)Nc1cccc(-c2ccc3ncnc(N4CCNCC4)c3c2)c1 | 15.8 µM (active) | –
Cn1c(=O)c(-c2ccc(Cl)cc2)nc2cnc(N3CCOCC3)nc21 | – | -0.83%
CNc1cc(-c2ccccc2C(F)(F)F)ncn1 | – | -17.8%
CN(C)Cc1ccccc1-c1nc(N(C)C)c2ccccc2n1 | – | -9.45%
COc1ccc(Oc2ncc3nc(-c4ccc(Cl)cc4)c(=O)n(C[C@H]4CCCO4)c3n2)cc1 | – | -3.93%
Cc1cnc(CNc2ncncc2-c2cccnc2)cn1 | – | -18.4%
